Source: PubChem (The Scripps Research Institute Molecular Screening Center)
M1 ag parental: M1 agonist counterscreen hit in parental CHO-K1 cells | activation, % at 3 µM | 360,000 tested, 0.48% active | Fluo-8 calcium fluorescence; scaled to maximal ATP response, vehicle zero; in the data active = activation above about 15%;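 note: untransfected CHO-K1 host cells lacking M1 receptor as counterscreen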
M1 PAM parental: counter-screen for M1 PAMs: effect in parental CHO-K1 cells; ATP EC20, Fluo-8 calcium fluorescence; 0% at ATP EC20, 100% at ATP max; activation, % at 3 µM; 360,000 tested, 0.02% active; AID 602247;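 active = activation above the run cutoff, the mean activation of all test compounds plus 3 SD, cut at about 40% in these data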;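 note: peak over basal fluorescence ratio in a 140 s read after ATP addition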
CHRM1 PAM: potentiates human M1 receptor response to acetylcholine. P11229. CHO-K1 hM1, Fluo-8 calcium fluorescence, ACh EC20; 0% = ACh EC20, 100% = maximal ACh. activation, % at 3 µM. 360,000 tested, 0.088% active; in the data active = activation above about 19%, passing the limit was not always enough
Target sequence (P11229 whole entry, looked up): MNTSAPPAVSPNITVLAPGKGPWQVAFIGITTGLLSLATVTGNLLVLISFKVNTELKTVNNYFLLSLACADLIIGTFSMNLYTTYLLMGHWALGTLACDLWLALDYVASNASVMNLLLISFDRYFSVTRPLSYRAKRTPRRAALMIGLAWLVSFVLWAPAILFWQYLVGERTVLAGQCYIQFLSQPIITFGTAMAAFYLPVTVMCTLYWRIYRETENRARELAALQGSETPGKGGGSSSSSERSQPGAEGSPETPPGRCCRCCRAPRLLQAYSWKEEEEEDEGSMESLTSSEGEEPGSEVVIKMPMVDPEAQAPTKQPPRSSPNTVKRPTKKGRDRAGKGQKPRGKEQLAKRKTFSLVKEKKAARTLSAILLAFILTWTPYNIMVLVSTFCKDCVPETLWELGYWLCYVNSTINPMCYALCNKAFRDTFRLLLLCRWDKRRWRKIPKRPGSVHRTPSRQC
CHRM1 antagonist: antagonists of human M1 muscarinic receptor. AID 588852. CHO-K1 hM1, Fluo-8 calcium fluorescence, ACh EC80 antagonist. inhibition, % at 3 µM. 360,000 tested, 1.3% active;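 active = percent inhibition above its own plate's cutoff, namely the mean of that plate's compound wells plus 3 SD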;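 note: peak over basal fluorescence ratio during 140 s after agonist addition; 0% = ACh EC80 plus DMSO and 100% = DMSO alone without agonist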
M1 ag: activates human CHRM1 receptor; CHO-K1 hM1, Fluo-8 calcium fluorescence, agonist mode; 0% DMSO, 100% acetylcholine EC100; P11229; activation, % at 3 µM; 360,000 tested, 0.33% active; AID 588814;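 active = activation above the run's mean compound activation plus 3 SD, cut at about 16% in these data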;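 note: peak over basal fluorescence ratio within a 140 s kinetic read after compound addition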
CHO-K1 Ca antag: M1 antagonist counterscreen hit in parental CHO-K1 cells; ATP-induced calcium, Fluo-8 fluorescence; inhibition, % at 3 µM; 360,000 tested, 0.6% active;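 active = inhibition above a per-plate cutoff, the plate's mean sample inhibition plus 3 SD, cut at about 24% in these data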;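 note: 0% = DMSO plus EC80 ATP and 100% = DMSO alone without ATP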
* hit, by the source's call; / = no result given. Sampled rows, rich in hits. Any-hit rate of the full collection: about 2.3%.

SMILES | M1 ag parental | M1 PAM parental | CHRM1 PAM | CHRM1 antagonist | M1 ag | CHO-K1 Ca antag
Cc1csc(NC(=O)CSc2ccc([N+](=O)[O-])cn2)n1 | 16* | 18 | 7 | -2 | -4 | -3
CCOc1ccc(NC(=O)NCCCn2c(C)nc3cc(C)c(C)cc32)cc1 | 1 | 4 | -21 | 46* | -3 | -10
CS(=O)(=O)Nc1cccc(-c2cc(NC=O)c3ncc(-c4ccc(F)c(Cl)c4)n3c2)c1 | 1 | -7 | 4 | 1 | 2 | 15
O=C(NCc1ccncc1)C1Cc2c(-c3ccccc3Oc3ccccc3)ccnc2O1 (stereo not drawn) | 3 | 13 | 18 | -20 | -1 | -13
CCCCCCCCCCCCCCCCn1cc[n+](C)c1 | 0 | 2 | -30 | 42* | -10 | 7
O=C(NCCNC(=O)c1ccc(-c2cc(Cl)ccc2Cl)o1)c1cnccn1 | 1 | 17 | 1 | -12 | 3 | -9
COc1ccc(S(=O)(=O)N2CCOCC2)cc1NC(=O)CO/N=C/c1ccccc1OC(F)F | 15* | 21 | 13 | -11 | -8 | 1
c1csc(CNc2nc(NCC3CCCCC3)c3sccc3n2)c1 | 14 | 14 | -14 | 24 | 7 | 23
CCN(CC)CCOC(=O)c1c(C)oc2ccc(OC)cc12 | 0 | -1 | -24 | 25* | -8 | -24
CCN1C(=O)/C(=C/C=C2/SCCN2C)SC1=S | 3 | 2 | 6 | -4 | 8 | 12
CC1(C)CC(=O)C2=C(C1)NC(=O)CC2 | 0 | 4 | 2 | 5 | 6 | 3
O=C(NC1(C(F)(F)F)N=C(c2ccccc2)NC1=O)c1ccccc1 (stereo not drawn) | 0 | -13 | 4 | -6 | -5 | 27*
COc1ccc(S(=O)(=O)N2CCC[C@H]2C(=O)N2CCC[C@H]2C(=O)NCc2ccc(F)cc2F)cc1C | 0 | -1 | / | / | / | -6
CC(Sc1nc(-c2ccccc2)c(-c2ccccc2)[nH]1)C(=O)NCC1CCCO1 (stereo not drawn) | 1 | 16 | 10 | -21 | 0 | -8
COc1ccc(CN(CCC(c2ccc(F)cc2)C2CCOC(C)(C)C2)C(=O)c2ccco2)cc1 (stereo not drawn) | 5 | 5 | -24 | 26* | -8 | 2
CCN1CCN(c2ccc(N3CCN(S(=O)(=O)c4cc([N+](=O)[O-])ccc4C)CC3)nn2)CC1 | 0 | 5 | -26 | 40* | -8 | 0
Cc1cc(C(=O)CCl)c(C)n1CCc1ccc(Cl)cc1 | 1 | 9 | -11 | 33* | -3 | -3
CCCCCCCCCCC[N+](C)(C)CC/C=C1/c2ccccc2Sc2ccc(Cl)cc21 | 3 | 3 | -30 | 99* | -10 | -14
CC(C)(C)N(Cc1ccccc1)C(=O)c1ccc(Br)o1 | 0 | 6 | 4 | -5 | -7 | -14
CN(C)C1(CNC(=S)Nc2ccccc2C(F)(F)F)CCCCC1 | 2 | 15 | -6 | 6 | 50* | -7
COc1ccc(/C=C2\CC/C(=C\c3ccc(OC)c(OC)c3)C2=O)cc1OC | 2 | -5 | -2 | 3 | -2 | 3
CC1=C(C(=O)OCCC(C)C)C(c2ccc3c(c2)OCO3)NC(=O)N1 (stereo not drawn) | 1 | 1 | -5 | 9 | -6 | 0
COC(=O)C(CCSC)NC(=O)c1cc2c(n(-c3ccc(C)cc3)c1=O)CCCC2=O (stereo not drawn) | 1 | 12 | 9 | -8 | -8 | -1
O=C(c1ccco1)N1CCN(C(=O)c2ccc(Br)o2)CC1 | 1 | 16 | 7 | -12 | -4 | -4
N#C/C(=C\Nc1ccc2cn[nH]c2c1)c1nc(-c2ccccc2)cs1 | 0 | 15 | 3 | -2 | -3 | -3
CCc1ccc(Nc2n[n+](-c3ccccc3)c(-c3ccc(N(CC)CC)cc3)s2)cc1 | 14 | 6 | -13 | 39* | 9 | 18
CC1=C(C#N)C(C)(C)C(C#N)=C(C)N1 | 1 | 6 | 5 | -5 | -1 | -10
